Test results taken from the supplement of paper PMC9942566.
± gives the standard deviation of the averaged measurements.

Tested on: Serratia marcescens K904 PosmB-luxCDABE reporter (pMQ747)
Experiment: PosmB-lux reporter fold induction (RLU/OD600 relative to no-compound control), highest over Biolog concentrations; higher = stronger Rcs reporter activation
Details: wild type K904; 4 h
Experimental: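 Serratia marcescens K904 (wild type) or its isogenic ΔrcsB mutant, carrying the Rcs-dependent PosmB-luxCDABE reporter plasmid pMQ747, was grown in LB at OD600 0.1 in Biolog Phenotype MicroArray plates PM11-20 for 4 h at 30-32°C. Each compound is present at 3-4 proprietary concentrations (not stated); per the Fig. S1 legend the value given is the highest fold over those wells. Three independent trials.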

SMILES	PosmB-lux reporter fold induction
CCn1cc(C(=O)O)c(=O)c2ccc(C)nc21 [Nalidixic Acid] (Biolog plate: PM11, well positions: E9-12)	3.44 ± 0.51
OB(O)O [Boric acid] (Biolog plate: PM14, well positions: C1-4)	1.77 ± 1.2
NO [hydroxylamine] (Biolog plate: PM19, well positions: G9-12)	1.82 ± 0.33
CN(C)[C@@H]1C(O)=C(C(=O)NCN2CCCC2)C(=O)[C@@]2(O)C(O)=C3C(=O)c4c(O)cccc4[C@@](C)(O)[C@H]3C[C@@H]12 [Rolitetracycline] (Biolog plate: PM13, well positions: D9-12)	1.49 ± 0.23
Cn1cnc([N+](=O)[O-])c1Sc1ncnc2[nH]cnc12 [azathioprine] (Biolog plate: PM18, well positions: B9-12)	0.797 ± 0.12
